# “And” between values parts separate entries of the source, which are not always exact repeats. Equal entries are not always repeated.
# Experiments:
# [1] = molecular target: Ephrin type-A receptor 2 (Homo sapiens) (UniProt P29317); conditions: at 0.1 µM
# [2] = molecular target: Ephrin type-A receptor 2 (Homo sapiens) (UniProt P29317); conditions: at 1 µM
# [3] = molecular target: T1, Ephrin type-A receptor 3 (Homo sapiens) (UniProt P29320); conditions: at 0.1 µM
# T1 sequence (whole entry): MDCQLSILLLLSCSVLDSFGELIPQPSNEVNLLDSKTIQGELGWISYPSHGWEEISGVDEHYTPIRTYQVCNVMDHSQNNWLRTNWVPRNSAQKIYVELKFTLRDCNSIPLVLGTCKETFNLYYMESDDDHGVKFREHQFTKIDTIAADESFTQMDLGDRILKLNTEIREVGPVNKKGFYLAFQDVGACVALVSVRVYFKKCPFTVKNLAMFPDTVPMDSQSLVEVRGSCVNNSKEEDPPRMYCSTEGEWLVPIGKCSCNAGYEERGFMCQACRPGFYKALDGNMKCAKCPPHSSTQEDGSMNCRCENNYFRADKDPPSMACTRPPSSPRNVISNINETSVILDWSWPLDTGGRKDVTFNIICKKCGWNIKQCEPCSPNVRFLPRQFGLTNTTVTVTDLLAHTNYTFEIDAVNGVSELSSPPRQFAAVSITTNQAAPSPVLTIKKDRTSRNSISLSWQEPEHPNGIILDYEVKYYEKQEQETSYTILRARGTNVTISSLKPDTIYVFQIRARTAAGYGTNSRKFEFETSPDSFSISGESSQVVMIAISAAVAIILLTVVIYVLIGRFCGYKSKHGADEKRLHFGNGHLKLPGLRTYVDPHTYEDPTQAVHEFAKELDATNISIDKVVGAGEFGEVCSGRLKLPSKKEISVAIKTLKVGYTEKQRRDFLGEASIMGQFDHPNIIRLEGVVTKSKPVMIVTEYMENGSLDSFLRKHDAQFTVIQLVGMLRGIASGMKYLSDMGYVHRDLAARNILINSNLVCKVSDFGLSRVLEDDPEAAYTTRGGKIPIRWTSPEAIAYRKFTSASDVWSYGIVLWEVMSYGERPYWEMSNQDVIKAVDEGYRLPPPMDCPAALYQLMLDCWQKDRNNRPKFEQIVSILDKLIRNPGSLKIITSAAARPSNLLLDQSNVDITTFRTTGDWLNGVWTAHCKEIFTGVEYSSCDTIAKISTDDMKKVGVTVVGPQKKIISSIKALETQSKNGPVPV
# [4] = molecular target: T1, Ephrin type-A receptor 3 (Homo sapiens); conditions: at 1 µM
# [5] = molecular target: Ephrin type-A receptor 4 (Homo sapiens) (UniProt P54764); conditions: at 0.1 µM
# [6] = molecular target: Ephrin type-A receptor 4 (Homo sapiens) (UniProt P54764); conditions: at 1 µM
# [7] = molecular target: T2, Ephrin type-B receptor 2 (Homo sapiens) (UniProt P29323); conditions: at 0.1 µM
# T2 sequence (whole entry): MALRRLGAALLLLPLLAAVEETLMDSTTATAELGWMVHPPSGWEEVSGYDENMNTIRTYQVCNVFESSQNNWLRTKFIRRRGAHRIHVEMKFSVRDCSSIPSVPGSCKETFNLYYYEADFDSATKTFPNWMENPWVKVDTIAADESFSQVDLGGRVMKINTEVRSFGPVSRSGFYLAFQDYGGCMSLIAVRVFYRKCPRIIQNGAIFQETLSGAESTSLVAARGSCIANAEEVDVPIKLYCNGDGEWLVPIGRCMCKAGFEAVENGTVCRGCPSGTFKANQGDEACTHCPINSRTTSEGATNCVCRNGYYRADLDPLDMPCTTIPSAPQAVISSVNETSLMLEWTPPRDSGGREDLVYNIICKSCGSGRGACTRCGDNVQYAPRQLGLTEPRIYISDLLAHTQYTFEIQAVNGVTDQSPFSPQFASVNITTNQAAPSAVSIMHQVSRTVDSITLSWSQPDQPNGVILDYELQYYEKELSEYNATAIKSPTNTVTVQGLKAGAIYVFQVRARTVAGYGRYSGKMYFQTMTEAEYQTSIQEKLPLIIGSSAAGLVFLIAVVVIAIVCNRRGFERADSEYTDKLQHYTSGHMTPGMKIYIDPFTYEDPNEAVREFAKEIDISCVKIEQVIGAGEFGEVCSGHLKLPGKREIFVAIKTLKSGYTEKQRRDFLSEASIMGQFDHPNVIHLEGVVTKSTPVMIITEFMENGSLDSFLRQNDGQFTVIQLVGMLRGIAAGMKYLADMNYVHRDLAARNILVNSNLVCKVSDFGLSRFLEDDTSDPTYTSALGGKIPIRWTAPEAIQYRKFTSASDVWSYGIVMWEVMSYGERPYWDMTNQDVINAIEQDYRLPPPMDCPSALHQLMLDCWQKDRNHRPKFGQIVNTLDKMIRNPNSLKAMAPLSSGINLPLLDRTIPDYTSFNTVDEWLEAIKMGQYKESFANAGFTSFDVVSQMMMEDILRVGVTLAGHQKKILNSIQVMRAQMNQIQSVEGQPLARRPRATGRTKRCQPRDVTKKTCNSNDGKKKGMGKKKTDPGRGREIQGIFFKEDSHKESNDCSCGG
# [8] = molecular target: T2, Ephrin type-B receptor 2 (Homo sapiens); conditions: at 1 µM
# [9] = molecular target: T3, Ephrin type-B receptor 3 (Homo sapiens) (UniProt P54753); conditions: at 0.1 µM
# T3 sequence (whole entry): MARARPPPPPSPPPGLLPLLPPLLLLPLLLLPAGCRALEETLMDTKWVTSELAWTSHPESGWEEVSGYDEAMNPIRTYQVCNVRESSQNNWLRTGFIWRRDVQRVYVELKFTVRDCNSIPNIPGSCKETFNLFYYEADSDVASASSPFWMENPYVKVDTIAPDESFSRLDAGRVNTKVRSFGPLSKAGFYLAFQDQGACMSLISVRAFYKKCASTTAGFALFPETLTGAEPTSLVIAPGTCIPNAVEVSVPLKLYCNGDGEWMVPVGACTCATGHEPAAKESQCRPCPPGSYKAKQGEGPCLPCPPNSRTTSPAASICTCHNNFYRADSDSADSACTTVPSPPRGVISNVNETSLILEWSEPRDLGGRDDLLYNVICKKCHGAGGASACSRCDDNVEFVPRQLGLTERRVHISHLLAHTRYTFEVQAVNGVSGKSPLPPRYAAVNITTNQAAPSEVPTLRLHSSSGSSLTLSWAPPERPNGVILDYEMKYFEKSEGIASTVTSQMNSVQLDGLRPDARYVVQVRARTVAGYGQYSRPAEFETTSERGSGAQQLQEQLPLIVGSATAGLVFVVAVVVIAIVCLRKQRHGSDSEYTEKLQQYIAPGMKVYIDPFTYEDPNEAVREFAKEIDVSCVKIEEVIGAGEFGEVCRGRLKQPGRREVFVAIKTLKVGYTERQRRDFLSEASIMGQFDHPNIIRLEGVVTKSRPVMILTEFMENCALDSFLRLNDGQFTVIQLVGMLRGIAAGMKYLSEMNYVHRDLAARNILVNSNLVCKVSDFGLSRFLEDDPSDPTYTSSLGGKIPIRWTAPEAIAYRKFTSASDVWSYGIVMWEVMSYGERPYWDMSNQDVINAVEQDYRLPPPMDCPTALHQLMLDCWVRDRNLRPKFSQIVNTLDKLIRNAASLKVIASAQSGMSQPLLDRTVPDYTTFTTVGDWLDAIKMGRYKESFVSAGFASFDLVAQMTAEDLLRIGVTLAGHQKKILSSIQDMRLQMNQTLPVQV
# [10] = molecular target: T3, Ephrin type-B receptor 3 (Homo sapiens); conditions: at 1 µM
# [11] = molecular target: T4, Ephrin type-B receptor 4 (Homo sapiens) (UniProt P54760); conditions: at 0.1 µM
# T4 sequence (whole entry): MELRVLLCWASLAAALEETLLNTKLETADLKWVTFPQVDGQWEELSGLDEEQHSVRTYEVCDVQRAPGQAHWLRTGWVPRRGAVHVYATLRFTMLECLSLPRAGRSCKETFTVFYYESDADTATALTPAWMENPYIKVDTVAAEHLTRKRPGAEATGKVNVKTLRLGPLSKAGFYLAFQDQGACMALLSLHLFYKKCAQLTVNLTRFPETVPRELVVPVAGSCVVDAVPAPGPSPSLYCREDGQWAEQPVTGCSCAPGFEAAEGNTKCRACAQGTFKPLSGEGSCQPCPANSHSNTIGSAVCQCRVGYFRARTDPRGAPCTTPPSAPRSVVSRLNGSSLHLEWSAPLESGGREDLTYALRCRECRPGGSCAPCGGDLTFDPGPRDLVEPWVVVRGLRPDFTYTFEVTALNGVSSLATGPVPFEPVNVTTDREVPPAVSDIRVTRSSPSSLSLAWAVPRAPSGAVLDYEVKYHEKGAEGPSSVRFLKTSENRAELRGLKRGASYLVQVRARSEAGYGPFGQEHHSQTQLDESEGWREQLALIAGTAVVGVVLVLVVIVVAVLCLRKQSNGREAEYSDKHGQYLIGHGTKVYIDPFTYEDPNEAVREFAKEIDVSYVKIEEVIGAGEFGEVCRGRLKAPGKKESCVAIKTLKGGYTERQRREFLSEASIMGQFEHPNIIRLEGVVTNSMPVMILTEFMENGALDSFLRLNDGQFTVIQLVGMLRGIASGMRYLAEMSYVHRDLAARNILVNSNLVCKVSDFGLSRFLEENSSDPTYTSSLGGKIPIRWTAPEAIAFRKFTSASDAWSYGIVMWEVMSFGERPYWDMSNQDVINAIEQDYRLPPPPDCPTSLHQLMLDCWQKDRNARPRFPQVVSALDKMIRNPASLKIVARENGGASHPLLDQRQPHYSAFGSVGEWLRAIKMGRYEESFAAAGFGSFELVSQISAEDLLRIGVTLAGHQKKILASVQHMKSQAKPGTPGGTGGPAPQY
# [12] = molecular target: T4, Ephrin type-B receptor 4 (Homo sapiens); conditions: at 1 µM
# [13] = molecular target: Receptor tyrosine-protein kinase erbB-2 (Homo sapiens) (UniProt P04626); conditions: at 0.1 µM
# [14] = molecular target: Receptor tyrosine-protein kinase erbB-2 (Homo sapiens) (UniProt P04626); conditions: at 1 µM
# [15] = molecular target: Receptor tyrosine-protein kinase erbB-4 (Homo sapiens) (UniProt Q15303); conditions: at 0.1 µM
# [16] = molecular target: Receptor tyrosine-protein kinase erbB-4 (Homo sapiens) (UniProt Q15303); conditions: at 1 µM
# [17] = molecular target: Tyrosine-protein kinase Fer (Homo sapiens) (UniProt P16591); conditions: at 0.1 µM;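 further: reported figures are averaged percent inhibition of FER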
# [18] = system: Epidermal growth factor receptor (Homo sapiens), P00533 [T790M]; conditions: at 1 µM
# [19] = system: Epidermal growth factor receptor (Homo sapiens), P00533 [L858R,T790M]; conditions: at 0.1 µM
# [20] = system: Epidermal growth factor receptor (Homo sapiens), P00533 [L858R,T790M]; conditions: at 1 µM
# Epidermal growth factor receptor (Homo sapiens), P00533 [T790M], sequence (P00533 whole entry T790M): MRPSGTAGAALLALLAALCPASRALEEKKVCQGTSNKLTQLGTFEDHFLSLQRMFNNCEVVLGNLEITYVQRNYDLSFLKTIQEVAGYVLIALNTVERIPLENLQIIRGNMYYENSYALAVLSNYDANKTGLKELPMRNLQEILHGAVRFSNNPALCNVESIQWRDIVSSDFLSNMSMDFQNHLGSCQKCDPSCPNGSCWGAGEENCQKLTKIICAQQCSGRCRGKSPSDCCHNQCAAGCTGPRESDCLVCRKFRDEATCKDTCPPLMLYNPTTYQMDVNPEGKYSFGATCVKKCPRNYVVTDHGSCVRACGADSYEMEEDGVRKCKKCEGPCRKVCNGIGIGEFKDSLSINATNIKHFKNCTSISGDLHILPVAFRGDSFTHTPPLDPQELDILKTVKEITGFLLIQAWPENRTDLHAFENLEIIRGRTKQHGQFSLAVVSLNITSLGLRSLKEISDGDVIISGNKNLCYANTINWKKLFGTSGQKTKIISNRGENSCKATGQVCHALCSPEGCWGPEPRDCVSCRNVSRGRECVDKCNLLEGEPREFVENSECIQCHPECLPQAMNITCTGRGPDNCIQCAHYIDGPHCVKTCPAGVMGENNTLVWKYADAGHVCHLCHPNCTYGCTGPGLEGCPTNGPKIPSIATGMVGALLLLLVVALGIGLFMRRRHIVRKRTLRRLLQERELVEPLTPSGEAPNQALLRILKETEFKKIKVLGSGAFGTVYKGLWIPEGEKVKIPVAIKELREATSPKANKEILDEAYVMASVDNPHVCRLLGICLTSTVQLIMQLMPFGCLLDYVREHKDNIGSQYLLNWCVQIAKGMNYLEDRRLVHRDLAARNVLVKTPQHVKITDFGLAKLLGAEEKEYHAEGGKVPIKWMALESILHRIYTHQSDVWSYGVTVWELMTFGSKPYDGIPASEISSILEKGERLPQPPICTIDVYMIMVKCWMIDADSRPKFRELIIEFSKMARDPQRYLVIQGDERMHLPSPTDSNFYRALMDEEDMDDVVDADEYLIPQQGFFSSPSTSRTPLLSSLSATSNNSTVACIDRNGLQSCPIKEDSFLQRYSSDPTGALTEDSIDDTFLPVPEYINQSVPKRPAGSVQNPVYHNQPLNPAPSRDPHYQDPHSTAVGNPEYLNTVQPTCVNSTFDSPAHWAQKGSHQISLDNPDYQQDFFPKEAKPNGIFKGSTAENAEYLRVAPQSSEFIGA
# Ephrin type-A receptor 2 (Homo sapiens), sequence (P29317 whole entry): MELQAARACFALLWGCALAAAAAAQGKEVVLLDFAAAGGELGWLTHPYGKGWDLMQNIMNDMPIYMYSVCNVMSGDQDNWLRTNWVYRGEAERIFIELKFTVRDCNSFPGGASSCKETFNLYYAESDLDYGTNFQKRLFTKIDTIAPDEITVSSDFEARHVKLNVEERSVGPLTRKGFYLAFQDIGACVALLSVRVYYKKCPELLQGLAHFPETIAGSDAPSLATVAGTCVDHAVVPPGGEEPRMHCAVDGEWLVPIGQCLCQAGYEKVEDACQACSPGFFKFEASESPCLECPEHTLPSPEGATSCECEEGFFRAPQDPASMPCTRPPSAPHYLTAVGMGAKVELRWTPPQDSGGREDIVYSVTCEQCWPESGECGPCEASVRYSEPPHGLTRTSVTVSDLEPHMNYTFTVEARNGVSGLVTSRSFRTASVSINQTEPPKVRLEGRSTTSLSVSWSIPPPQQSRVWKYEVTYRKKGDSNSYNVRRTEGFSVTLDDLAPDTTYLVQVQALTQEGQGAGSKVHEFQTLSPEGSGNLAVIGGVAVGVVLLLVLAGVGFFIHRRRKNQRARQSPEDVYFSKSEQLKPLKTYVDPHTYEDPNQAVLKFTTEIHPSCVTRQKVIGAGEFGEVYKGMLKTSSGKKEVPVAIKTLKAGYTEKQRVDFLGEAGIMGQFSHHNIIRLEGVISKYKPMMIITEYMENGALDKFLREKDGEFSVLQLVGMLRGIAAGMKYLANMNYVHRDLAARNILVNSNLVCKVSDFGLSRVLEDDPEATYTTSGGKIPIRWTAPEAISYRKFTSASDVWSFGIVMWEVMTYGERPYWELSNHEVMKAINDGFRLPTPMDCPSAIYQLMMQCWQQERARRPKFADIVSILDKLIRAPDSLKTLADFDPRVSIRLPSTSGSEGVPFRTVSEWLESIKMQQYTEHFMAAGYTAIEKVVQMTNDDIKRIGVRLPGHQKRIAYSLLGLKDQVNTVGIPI
# Receptor tyrosine-protein kinase erbB-2 (Homo sapiens), sequence (P04626 whole entry): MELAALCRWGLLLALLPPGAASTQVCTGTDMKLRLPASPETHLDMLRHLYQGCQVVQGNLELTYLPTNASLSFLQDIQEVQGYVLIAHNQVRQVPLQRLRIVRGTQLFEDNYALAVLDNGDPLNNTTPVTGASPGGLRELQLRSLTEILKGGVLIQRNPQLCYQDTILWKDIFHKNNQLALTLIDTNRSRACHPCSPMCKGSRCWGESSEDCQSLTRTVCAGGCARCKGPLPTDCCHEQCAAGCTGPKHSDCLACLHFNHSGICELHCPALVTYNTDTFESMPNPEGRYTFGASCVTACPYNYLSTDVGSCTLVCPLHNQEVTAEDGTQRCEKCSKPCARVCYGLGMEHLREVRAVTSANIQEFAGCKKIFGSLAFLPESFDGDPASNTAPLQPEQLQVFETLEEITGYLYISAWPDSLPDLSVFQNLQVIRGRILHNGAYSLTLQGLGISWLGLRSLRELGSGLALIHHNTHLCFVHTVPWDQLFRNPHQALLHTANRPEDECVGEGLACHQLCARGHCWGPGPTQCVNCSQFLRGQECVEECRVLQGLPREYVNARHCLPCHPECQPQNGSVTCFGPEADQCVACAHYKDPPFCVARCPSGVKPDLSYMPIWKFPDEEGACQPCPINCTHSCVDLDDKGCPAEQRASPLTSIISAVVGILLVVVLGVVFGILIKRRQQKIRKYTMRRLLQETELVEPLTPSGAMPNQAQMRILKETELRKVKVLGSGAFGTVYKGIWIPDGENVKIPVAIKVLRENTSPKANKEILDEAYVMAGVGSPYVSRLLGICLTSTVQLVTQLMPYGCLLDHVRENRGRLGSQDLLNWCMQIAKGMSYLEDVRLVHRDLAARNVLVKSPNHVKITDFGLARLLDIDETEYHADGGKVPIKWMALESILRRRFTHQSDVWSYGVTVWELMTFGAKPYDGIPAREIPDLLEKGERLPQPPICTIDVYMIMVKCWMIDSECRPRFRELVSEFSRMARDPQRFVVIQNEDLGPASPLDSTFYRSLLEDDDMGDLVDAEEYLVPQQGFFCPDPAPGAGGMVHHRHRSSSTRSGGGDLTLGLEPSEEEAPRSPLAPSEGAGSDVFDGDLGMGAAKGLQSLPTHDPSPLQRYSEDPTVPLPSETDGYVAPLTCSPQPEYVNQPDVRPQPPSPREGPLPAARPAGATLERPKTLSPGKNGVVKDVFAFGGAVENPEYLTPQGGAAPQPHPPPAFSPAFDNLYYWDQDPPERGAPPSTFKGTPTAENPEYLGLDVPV
# Tyrosine-protein kinase Fer (Homo sapiens), sequence (P16591 whole entry, looked up): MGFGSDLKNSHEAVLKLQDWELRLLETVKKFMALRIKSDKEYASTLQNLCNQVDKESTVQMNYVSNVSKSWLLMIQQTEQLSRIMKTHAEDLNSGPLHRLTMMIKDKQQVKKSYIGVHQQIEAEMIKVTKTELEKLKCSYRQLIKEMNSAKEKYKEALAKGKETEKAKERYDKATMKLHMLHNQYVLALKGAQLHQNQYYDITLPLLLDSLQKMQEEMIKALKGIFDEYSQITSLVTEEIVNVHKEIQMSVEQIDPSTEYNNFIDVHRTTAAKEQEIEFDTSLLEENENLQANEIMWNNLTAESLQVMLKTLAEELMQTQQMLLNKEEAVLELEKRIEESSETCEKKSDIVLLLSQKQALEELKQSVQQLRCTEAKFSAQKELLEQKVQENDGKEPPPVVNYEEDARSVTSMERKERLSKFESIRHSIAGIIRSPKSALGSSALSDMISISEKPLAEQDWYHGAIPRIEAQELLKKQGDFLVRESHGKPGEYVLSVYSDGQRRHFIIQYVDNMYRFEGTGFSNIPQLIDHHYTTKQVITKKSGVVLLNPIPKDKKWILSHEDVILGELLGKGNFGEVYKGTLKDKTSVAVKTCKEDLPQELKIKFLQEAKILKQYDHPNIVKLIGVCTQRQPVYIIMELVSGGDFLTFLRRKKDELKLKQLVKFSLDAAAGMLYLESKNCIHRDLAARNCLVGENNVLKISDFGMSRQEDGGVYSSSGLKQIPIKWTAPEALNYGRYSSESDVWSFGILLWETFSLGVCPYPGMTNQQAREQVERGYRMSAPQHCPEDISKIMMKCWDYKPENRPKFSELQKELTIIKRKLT
Structure (SMILES),inhibition [1],inhibition [2],inhibition [3],inhibition [4],inhibition [5],inhibition [6],inhibition [7],inhibition [8],inhibition [9],inhibition [10],inhibition [11],inhibition [12],inhibition [13],inhibition [14],inhibition [15],inhibition [16],inhibition [17],inhibition [18] [%],inhibition [19] [%],inhibition [20] [%]
CN1CCN(Cc2ccc(-c3cc4ncnc(Nc5ccc(OCc6cccc(F)c6)c(Cl)c5)c4s3)o2)CC1,-2.36% and 1.48%,-2.73% and 2.15%,2.75% and 5.84%,2.47% and 3.64%,4.95% and 10.4%,6.16% and 11.9%,5.13% and 6.55%,8.33% and 7.32%,3.73% and 7.71%,4.63% and 4.53%,0.3% and 3.67%,6.48% and 3.12%,5.26% and 7.95%,62.3% and 65%,81.7% and 91.1%,93% and 97.8%,1.93% and 6.27%,–,–,–
Cc1nnc(-c2cccc(-c3ccc(C(=O)NCC4CC4)cc3)c2)o1,1.56%,0.66%,5.76%,6.16%,11.3%,10.8%,11.1%,9.32%,4.24%,5.58%,1.46%,2.08%,2.59%,5.51%,8.69%,12.5%,3.39%,4.56,2.93,3.63
CC1(C)CC(n2cnc(-c3ccc(F)cc3)c2-c2ccnc(N)n2)CC(C)(C)N1,-2.86%,-2.93%,-0.75%,-0.11%,0.35%,-1.89%,0.78%,4.85%,3.09%,1.51%,0.27%,0.62%,-1.2%,-3.03%,0.19%,3.58%,3.41%,-1.34,2.59,1.85
O=C(O[C@H]1CN[C@H](C#Cc2cc3ncnc(Nc4ccc(OCc5cccc(F)c5)c(Cl)c4)c3s2)C1)N1CCOCC1,1.93%,1.46%,5.97%,4.01%,10.4%,12.3%,7.71%,6.81%,5.55%,5.83%,0.52%,1.52%,6.98%,52.8%,82.2%,85.3%,5.92%,18,4.1,9.08
O=C(O[C@H]1CN[C@H](C#Cc2cc3ncnc(Nc4ccc5c(ccn5Cc5cc(F)ccc5F)c4)c3s2)C1)N1CCOCC1,0.75%,0.06%,4.84%,4.4%,6.87%,3.19%,5.25%,4.17%,6.61%,5.15%,2.46%,3.04%,9.01%,40.9%,86.9%,86.3%,1.31%,50.3,4.66,9.08
COc1cccc(-n2ncc3c(N/N=C/c4ccc(C(=O)NCCN(C)C)cc4)ncnc32)c1,1.33%,5.44%,3.11%,6.35%,2.76%,15.9%,14.1%,46.4%,5.98%,7.32%,6.37%,30.5%,0.77%,10.5%,23.2%,49.9%,3.03%,4.06,4.3,25.9
OCCCNc1nccc(-c2c(-c3ccc(F)cc3)nn3cc(C(F)(F)F)ccc23)n1,1.26%,1.9%,2.86%,3.67%,8.53%,13.3%,8.48%,28.2%,4.77%,1.45%,1.6%,7.56%,0.24%,-0.41%,8.07%,14.4%,1.98%,-0.33,-1.34,5.46
